{"source": "PubChem BioAssay (NCI)", "note": "Compounds without any hit were thinned out: in the full panel of roughly 79,000, 15% have a hit. A number with no mark means an inactive call. Cut-off read from the data, not from the text of the source: active = growth inhibition above about 70%; inactive = the rest."}
{"assay": "NCI Yeast Anticancer Drug Screen. Data for the bub3 strain (AID 167)", "conditions": "S. cerevisiae bub3 mutant strain, at 50.0 µM, active compounds read high", "in_short": "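Screening used yeast with an engineered genetic alteration affecting cell cycle control. Compound-exposed cultures were compared with vehicle cultures, and reduced growth was taken as inhibition.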", "units": {"growth inhibition": "%"}}
{"compound": "S=C(NCc1ccccc1)Nc1ncn[nH]1", "growth inhibition": 3.55}
{"compound": "Nc1cc(N)nc(S(=O)(=O)O)n1", "growth inhibition": 3.6}
{"compound": "c1ccc2c3nnc(c2c1)SCCSCCCSCCS3", "growth inhibition": 8.65}
{"compound": "C/C=C1\\CN2CCc3c([nH]c4ccccc34)C2CC1CC(=O)N(C)C", "note": "(stereo not given)", "growth inhibition": 1.6}
{"compound": "O=C(Nc1ccccc1)OCC#CCOC(=O)Nc1ccccc1", "growth inhibition": 2.45}
{"compound": "CC1(C)C2CCC1(C)C1(C2)OC(CCl)CS1", "note": "(stereo not given)", "growth inhibition": 22.4}
{"compound": "C/C(CC(=O)Nc1cccc([N+](=O)[O-])c1)=N\\NC(=O)CC#N", "growth inhibition": -8.45}
{"compound": "Cn1cnc([N+](=O)[O-])c1Sc1nc2ccccc2[nH]1", "growth inhibition": -30.6}
{"compound": "COC1OC2COC(C2O)C1OS(=O)(=O)c1ccc(C)cc1", "note": "(stereo not given)", "growth inhibition": -12.3}
{"compound": "COc1cc2c(cc1OC)C(=O)Cc1ccc3c(c1CN(C)CC2)OCO3", "growth inhibition": -40.5}
{"compound": "O=S(=O)(Nc1ccc(C(F)(F)F)cc1)c1ccc(F)cc1", "growth inhibition": -0.95}
{"compound": "CC(C)C1CCC(C)(C(N)=O)C1", "note": "(stereo not given)", "growth inhibition": -8.25}
{"compound": "Nc1ccc(C(=O)Nc2ccc(C(=O)Nc3ccc4c(O)cc(S(=O)(=O)O)cc4c3)cc2)cc1", "growth inhibition": -4.7}
{"compound": "CCOC(=O)NC(=O)c1cn(CCCCCOC(=O)NCCCCCCNC(=O)OCCCCCn2cc(C(=O)NC(=O)OCC)c(=O)[nH]c2=O)c(=O)[nH]c1=O", "growth inhibition": 6.7}
{"compound": "O=C1c2ccccc2C(=O)c2c1c([N+](=O)[O-])c1c(c2[N+](=O)[O-])OCO1", "growth inhibition": 14.1}
{"compound": "O=C(COc1cccc(Cl)c1)Nc1ccccc1", "growth inhibition": 39.7}
{"compound": "CCOc1ccc(-c2cc(-c3ccc(OCC)cc3)cc(-c3ccc(OCC)cc3)c2)cc1", "growth inhibition": -5.05}
{"compound": "Cc1ccc(CCOC(=O)Nc2ccccc2)cc1", "growth inhibition": 1.8}
{"compound": "Cc1c(C2(c3cc(C(C)C)c(O)c(CN(CC(=O)O)CC(=O)O)c3C)OS(=O)(=O)c3ccccc32)cc(C(C)C)c(O)c1CN(CC(=O)O)CC(=O)O", "growth inhibition": 2.8}
{"compound": "COc1ccc(CC2c3cc(OC)c(OC)cc3CCN2C(=O)OCc2ccccc2)cc1OC", "note": "(stereo not given)", "growth inhibition": 8.65}
{"compound": "Cc1ccc(S(=O)(=O)OCC2CCC(=O)N2)cc1", "note": "(stereo not given)", "growth inhibition": -3.9}
{"compound": "Cc1cc2c(=O)cc(-c3ccc(O)cc3)oc2c(C(=O)O)c1C", "growth inhibition": 0.6}
{"compound": "COC(=O)C(Cc1ccccc1)NC(=O)C1CSC(C)(C)N1C=O", "note": "(stereo not given)", "growth inhibition": 22.8}
{"compound": "COC(=O)C1(CCC(C)=O)CCC(C)C1=O", "note": "(stereo not given)", "growth inhibition": -19.6}
{"compound": "Cn1c(=O)oc2cc(Br)ccc21", "growth inhibition": 23}
{"compound": "COc1ccc(C(=O)C2CCC(C(=O)O)C2)cc1", "note": "(stereo not given)", "growth inhibition": -21.9}
{"compound": "CC(=O)[O][Ga]([Br])[O]C(C)=O", "growth inhibition": 15.7}
{"compound": "CC(=O)Oc1cc(C)c(OC(C)=O)cc1C", "growth inhibition": 16.9}
{"compound": "O=C(OC1(c2ccccc2)OC(=O)c2ccccc21)c1ccccc1C(=O)c1ccccc1", "note": "(stereo not given)", "growth inhibition": 3.4}
{"compound": "CC(=O)Nc1ccc(-c2nnc(SCC(=O)Nc3cccc(C)c3)o2)cc1", "growth inhibition": 9.7}
{"compound": "COc1ccccc1N=Nc1c(-c2ccccc2)nn(C(=O)CC(=O)Nc2cccc(C)c2)c1-c1ccccc1", "growth inhibition": 52.5}
{"compound": "COC=C(C(=O)OC)C(=O)OC", "growth inhibition": -10.5}
{"compound": "OCC1(CO)CCC=CO1", "growth inhibition": 1.05}
{"compound": "NC(=O)C(CCc1ccccc1)(CCc1ccccc1)c1ccc2ccccc2c1", "growth inhibition": 29.8}
{"compound": "O=C1CS(=O)(=O)C2(CCCCC2)C(=O)N1", "growth inhibition": -3.2}
{"compound": "O=C(O)/C=C/c1ccc(C(NC(=O)N2C(=O)C=CC2=O)NC(=O)N2C(=O)C=CC2=O)cc1", "growth inhibition": 13.3}
{"compound": "CC(=O)NCCC1CN(C(=O)/C=C/I)c2ccccc21", "note": "(stereo not given)", "growth inhibition": 24.6}
{"compound": "CCCCCCOCC(=O)O", "growth inhibition": -10.4}
{"compound": "O=C(NCCCCN1CCCC1)C(c1cc2ccccc2s1)C1CCCCC1", "note": "(stereo not given)", "growth inhibition": 24.2}
{"compound": "Cc1c2cc3c(c1O)C(=O)CC(O3)c1ccc(O)c(c1)-c1cccc(c1O)C(=O)OCC1OC(O2)C(O)C(O)C1O", "note": "(stereo not given)", "growth inhibition": 39.6}
{"assay": "NCI Yeast Anticancer Drug Screen. Data for the mlh1 rad18 strain (AID 175)", "conditions": "S. cerevisiae mlh1 rad18 strain growth inhibition; at 50.0 µM; active compounds read high", "in_short": "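Test agents were incubated with a yeast strain of defined genotype (DNA damage repair defect). Inhibition of growth was derived by comparison with vehicle-exposed cultures.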", "units": {"growth inhibition": "%"}}
{"compound": "S=C(NCc1ccccc1)Nc1ncn[nH]1", "growth inhibition": 3.8}
{"compound": "Nc1cc(N)nc(S(=O)(=O)O)n1", "growth inhibition": -12.9}
{"compound": "c1ccc2c3nnc(c2c1)SCCSCCCSCCS3", "growth inhibition": -30.4}
{"compound": "C/C=C1\\CN2CCc3c([nH]c4ccccc34)C2CC1CC(=O)N(C)C", "note": "(stereo not given)", "growth inhibition": -5.95}
{"compound": "O=C(Nc1ccccc1)OCC#CCOC(=O)Nc1ccccc1", "growth inhibition": 11}
{"compound": "CC1(C)C2CCC1(C)C1(C2)OC(CCl)CS1", "note": "(stereo not given)", "growth inhibition": 8.4}
{"compound": "C/C(CC(=O)Nc1cccc([N+](=O)[O-])c1)=N\\NC(=O)CC#N", "growth inhibition": 2.35}
{"compound": "Cn1cnc([N+](=O)[O-])c1Sc1nc2ccccc2[nH]1", "growth inhibition": -19.1}
{"compound": "COC1OC2COC(C2O)C1OS(=O)(=O)c1ccc(C)cc1", "note": "(stereo not given)", "growth inhibition": -13.3}
{"compound": "COc1cc2c(cc1OC)C(=O)Cc1ccc3c(c1CN(C)CC2)OCO3", "growth inhibition": -17.9}
{"compound": "O=S(=O)(Nc1ccc(C(F)(F)F)cc1)c1ccc(F)cc1", "growth inhibition": 28.1}
{"compound": "CC(C)C1CCC(C)(C(N)=O)C1", "note": "(stereo not given)", "growth inhibition": -2.1}
{"compound": "Nc1ccc(C(=O)Nc2ccc(C(=O)Nc3ccc4c(O)cc(S(=O)(=O)O)cc4c3)cc2)cc1", "growth inhibition": 12.8}
{"compound": "CCOC(=O)NC(=O)c1cn(CCCCCOC(=O)NCCCCCCNC(=O)OCCCCCn2cc(C(=O)NC(=O)OCC)c(=O)[nH]c2=O)c(=O)[nH]c1=O", "growth inhibition": 24.1}
{"compound": "O=C1c2ccccc2C(=O)c2c1c([N+](=O)[O-])c1c(c2[N+](=O)[O-])OCO1", "growth inhibition": 31.2}
{"compound": "O=C(COc1cccc(Cl)c1)Nc1ccccc1", "growth inhibition": 2.05}
{"compound": "CCOc1ccc(-c2cc(-c3ccc(OCC)cc3)cc(-c3ccc(OCC)cc3)c2)cc1", "growth inhibition": -2.85}
{"compound": "Cc1ccc(CCOC(=O)Nc2ccccc2)cc1", "growth inhibition": 17.2}
{"compound": "Cc1c(C2(c3cc(C(C)C)c(O)c(CN(CC(=O)O)CC(=O)O)c3C)OS(=O)(=O)c3ccccc32)cc(C(C)C)c(O)c1CN(CC(=O)O)CC(=O)O", "growth inhibition": 4.95}
{"compound": "COc1ccc(CC2c3cc(OC)c(OC)cc3CCN2C(=O)OCc2ccccc2)cc1OC", "note": "(stereo not given)", "growth inhibition": 12.1}
{"compound": "Cc1ccc(S(=O)(=O)OCC2CCC(=O)N2)cc1", "note": "(stereo not given)", "growth inhibition": 27.1}
{"compound": "Cc1cc2c(=O)cc(-c3ccc(O)cc3)oc2c(C(=O)O)c1C", "growth inhibition": 4.4}
{"compound": "COC(=O)C(Cc1ccccc1)NC(=O)C1CSC(C)(C)N1C=O", "note": "(stereo not given)", "growth inhibition": -20.4}
{"compound": "COC(=O)C1(CCC(C)=O)CCC(C)C1=O", "note": "(stereo not given)", "growth inhibition": -9.8}
{"compound": "Cn1c(=O)oc2cc(Br)ccc21", "growth inhibition": -67.8}
{"compound": "COc1ccc(C(=O)C2CCC(C(=O)O)C2)cc1", "note": "(stereo not given)", "growth inhibition": -13.2}
{"compound": "CC(=O)[O][Ga]([Br])[O]C(C)=O", "growth inhibition": 0.5}
{"compound": "CC(=O)Oc1cc(C)c(OC(C)=O)cc1C", "growth inhibition": 14.3}
{"compound": "O=C(OC1(c2ccccc2)OC(=O)c2ccccc21)c1ccccc1C(=O)c1ccccc1", "note": "(stereo not given)", "growth inhibition": -25.9}
{"compound": "CC(=O)Nc1ccc(-c2nnc(SCC(=O)Nc3cccc(C)c3)o2)cc1", "growth inhibition": -7.75}
{"compound": "COc1ccccc1N=Nc1c(-c2ccccc2)nn(C(=O)CC(=O)Nc2cccc(C)c2)c1-c1ccccc1", "growth inhibition": 27.3}
{"compound": "COC=C(C(=O)OC)C(=O)OC", "growth inhibition": 3.85}
{"compound": "OCC1(CO)CCC=CO1", "growth inhibition": 5}
{"compound": "NC(=O)C(CCc1ccccc1)(CCc1ccccc1)c1ccc2ccccc2c1", "growth inhibition": 46}
{"compound": "O=C1CS(=O)(=O)C2(CCCCC2)C(=O)N1", "growth inhibition": -27.6}
{"compound": "O=C(O)/C=C/c1ccc(C(NC(=O)N2C(=O)C=CC2=O)NC(=O)N2C(=O)C=CC2=O)cc1", "growth inhibition": 19}
{"compound": "CC(=O)NCCC1CN(C(=O)/C=C/I)c2ccccc21", "note": "(stereo not given)", "growth inhibition": -17.4}
{"compound": "CCCCCCOCC(=O)O", "growth inhibition": -13.7}
{"compound": "O=C(NCCCCN1CCCC1)C(c1cc2ccccc2s1)C1CCCCC1", "note": "(stereo not given)", "growth inhibition": 33.1}
{"compound": "Cc1c2cc3c(c1O)C(=O)CC(O3)c1ccc(O)c(c1)-c1cccc(c1O)C(=O)OCC1OC(O2)C(O)C(O)C1O", "note": "(stereo not given)", "growth inhibition": 30.1}
